# This is one part of a sample in which the strongest signals are shown more often than they occur.
# What was measured:
# Assay in all cases: glycan array binding signal (z-score within array); higher = stronger binding
# Details in all cases: glycan notation: IUPAC condensed, linker removed
# [1] = test system: Gal(a1-3)Gal(b1-3)[Fuc(a1-4)]GlcNAc(b1-2)Man(a1-3)[Gal(a1-3)Gal(b1-3)[Fuc(a1-4)]GlcNAc(b1-2)Man(a1-6)]Man(b1-4)GlcNAc(b1-4)GlcNAc
# Summary of the method: (§1)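 Glycan array binding is given as a within-array Z-score, which can be read as non-binding when negative. The arrays, 3228 of them, came from the Consortium for Functional Glycomics database and were retained only where the protein sequence was available. Z-scores were averaged across arrays of the same protein sequence at different concentrations or buffers and across linkers.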
# Fuc(b1-3)GlcNAc = test system: Fuc(b1-3)GlcNAc
# Summary of the method: as §1
# [2] = test system: Gal(a1-3)Gal(b1-3)GlcNAc(b1-6)GalNAc
# Summary of the method: as §1
# Gal(a1-3)Gal(b1-3)GlcNAc = test system: Gal(a1-3)Gal(b1-3)GlcNAc
# Summary of the method: as §1
# [3] = test system: Gal(a1-3)Gal(b1-4)GlcNAc(b1-2)Man(a1-3)[Gal(a1-3)Gal(b1-4)GlcNAc(b1-2)Man(a1-6)]Man(b1-4)GlcNAc(b1-4)GlcNAc
# Summary of the method: as §1
# [4] = test system: Gal(a1-3)Gal(b1-4)GlcNAc(b1-2)Man
# Summary of the method: as §1
# Gal(a1-2)Gal = test system: Gal(a1-2)Gal
# Summary of the method: as §1
# [5] = test system: Gal(a1-3)Gal(b1-3)GlcNAc(b1-2)Man
# Summary of the method: as §1
# [6] = test system: Gal(a1-3)Gal(b1-3)GlcNAc(b1-2)Man(a1-3)[Gal(a1-3)Gal(b1-3)GlcNAc(b1-2)Man(a1-6)]Man(b1-4)GlcNAc(b1-4)GlcNAc
# Summary of the method: as §1
# Fuc(a1-4)GlcNAc = test system: Fuc(a1-4)GlcNAc
# Summary of the method: as §1
substance,measurement,setting,value
"SpGH101 (Streptococcus pneumoniae), Q8DR60",glycan array binding signal (z-score),[1],0.17
LcI (Legionella pneumophila),glycan array binding signal (z-score),Fuc(b1-3)GlcNAc,0.056
same,glycan array binding signal (z-score),[2],4
same,glycan array binding signal (z-score),Gal(a1-3)Gal(b1-3)GlcNAc,4.41
same,glycan array binding signal (z-score),[3],0.12
same,glycan array binding signal (z-score),[4],-0.012
Epa22,glycan array binding signal (z-score),Gal(a1-2)Gal,-0.244
same,glycan array binding signal (z-score),[5],-0.377
"Wza (Escherichia coli), P0A930",glycan array binding signal (z-score),Fuc(b1-3)GlcNAc,1.51
same,glycan array binding signal (z-score),[6],0.652
Actinohivin (Actinomycete K97),glycan array binding signal (z-score),Fuc(b1-3)GlcNAc,-0.17
same,glycan array binding signal (z-score),[5],0.041
same,glycan array binding signal (z-score),[1],0.526
AgI/IIC123-GFP (Streptococcus mutans),glycan array binding signal (z-score),Fuc(a1-4)GlcNAc,6.16
AgI/II Vhelical-GFP (Streptococcus mutans),glycan array binding signal (z-score),Fuc(a1-4)GlcNAc,19.1
same,glycan array binding signal (z-score),Fuc(b1-3)GlcNAc,-0.193
same,glycan array binding signal (z-score),[5],-0.049
"BambL (Burhholderia ambifaria), Q0B4G1",glycan array binding signal (z-score),Fuc(a1-4)GlcNAc,6.86
same,glycan array binding signal (z-score),Fuc(b1-3)GlcNAc,4.1
"SiiE (Salmonella typhimurium), A0A0H3NVH0",glycan array binding signal (z-score),Gal(a1-3)Gal(b1-3)GlcNAc,0.637

# Reference: the supplement of paper PMC8728848
